High-throughput results: PubChem BioAssay, National Center for Advancing Translational Sciences (NCATS)
Pf growth 48h: P. falciparum growth inhibition at 48 hours (one generation); Potency, µM (series often up to 28.7 µM), usual class: inhibitors; P. falciparum luciferase growth in erythrocytes, 48 h; 310,000 tested, 5.9% active
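First compound was added to culture medium, then infected red cells at 0.1% parasitemia and 2% hematocrit (final). After incubation at 37 C under 5% CO2, luciferase detection reagent was dispensed and light output recorded.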
AMA1-RON2 inh: disrupts binding of P. falciparum AMA1 to RON2 | AlphaScreen AMA1-biotinylated RON2 peptide binding | Potency, µM (titrated, usually from 58.2 µM), actives largely listed as inhibitors | 360,000 tested, 0.2% active | AID 720542; note: nearly all actives have a fitted effect of over 45% in size
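AMA1 (3D7) with his tag at 25 nM final met compounds first, then biotinylated RON2 peptide at 25 nM; detection used donor plus acceptor beads, 10 µg/mL apiece, read by AlphaScreen after 30 min at room temperature.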
Sm TGR block: inhibitors of Schistosoma mansoni thioredoxin glutathione reductase. Q962Y6. purified TGR, DTNB reduction, TNB absorbance 405 nm. Potency, µM (titrated, usually from 114 µM), usual class: inhibitors. 360,000 tested, 3% active. AID 485364; note: nearly all actives have a fitted effect of over 60% in size
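TGR 20 nM + NADPH 100 uM (dispensed conc.), cpd preinc 15 min RT; start with NADPH (500 uM addition) then DTNB (15 mM addition). Kinetic TNB absorbance, 405 nm filter. Four-parameter Hill fit across titration.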
Pf growth 96h: P. falciparum growth inhibition at 96 hours | P. falciparum luciferase reporter growth, 96 h | Potency, µM (top dose mostly 28.7 µM), hits mostly inhibitors | 320,000 tested, 6.9% active | AID 504834
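Two parasite generations (96 h, 37 C, 5% CO2) of compound exposure in infected erythrocytes (0.05% parasitemia, 2% hematocrit). Luciferase-reporter P. falciparum; decreased luminescence indicates inhibited growth, aimed at apicoplast-acting delayed death.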
NS1 function inh: influenza NS1 inhibition. Potency, µM (top dose mostly 46.1 µM). 270,000 tested, 0.4% active; calls by dose curve; note: actives are rising curves; nearly all actives have a fitted effect of over 50% in size
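S. cerevisiae expressing influenza A NS1, grown in glucose, washed, then diluted 1:100 into pH 6.0 -URA galactose medium with 23 nl compound. Growth recovery read as OD600; NS1-free strain serves as control.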
Numbers stand for hits; 0 = inactive; ? = inconclusive; - = no result given; ! = not confirmed by another sample; [ ] = remark or other dose. Shown are actives, neighbours in structure and some others; about 11% of the full set was active somewhere. Unless noted, calls come from the whole dose curve; as a rule, active = well fitted curve in the direction sought with a large enough effect; inconclusive = small, poorly fitted or top-dose-only effect, or another doubt; inactive = no such curve, though single readings can be large; an effect the other way counts as inactive or inconclusive.

SMILES | Pf growth 48h | AMA1-RON2 inh | Sm TGR block | Pf growth 96h | NS1 function inh
C=CCOC(=O)/C(=C/c1cccc2ccccc12)NC(=O)c1ccccc1 | 0 | 0 | 0 | ? | 0
CN(C(=O)CSc1nc(N)c2c3c(sc2n1)CSC(C)(C)C3)c1ccccc1 | ? | 0 | 0 | 0 | 0
COc1ccccc1C(=O)Nc1nc2ccccc2[nH]1 | 0 | 0 | 0 | 0 | 0
CC(C)(C)c1ccc(C(=O)NNC(=S)NC(=O)c2cccnc2)cc1 | 13µM | 0 | 0 | ? | 0
CC(=O)Nc1ccc(NC(=O)CCCCCn2nnc3ccccc3c2=O)cc1 | 0 | 0 | 0 | 0 | 0
C#CCOCCOCCOCCNc1nc(N2CCN(C(=O)CCCCCCCCCCNC(=O)[C@@H](CCC(=O)O)n3cc(CCCCCN)nn3)CC2)nc(N2CCN(C(=O)CCCCCCCCCCNC(=O)[C@H](CO)n3cc(CCCSC)nn3)CC2)n1 | 4.7µM | 0 | 0 | ? | -
COc1ccc(-n2c(CCC(=O)O)ccc2-c2ccccc2)cc1 | 0 | 0 | 39.8µM! | 0 | 0
COC(=O)C1C(=O)C2=C(CC1C)Nc1ccccc1NC2c1cccs1 (centres undefined) | 0 | 0 | 0 | ? | -
O=C1NC(=O)N(Cc2ccco2)C(=O)/C1=C/c1ccc(-c2cccc([N+](=O)[O-])c2)o1 | 0 | ? | 39.8µM | 0 | 0
Cc1ccc(NC2CCCN(C(=O)C3CCCCC3)C2)cc1C (centres undefined) | ? | 0 | 0 | 0 | 0
O=C(OCc1ccc(F)cc1)c1cc(=O)c2ccccc2o1 | 0 | 0 | 0 | 0 | 0
FC(F)(F)c1nnc(-c2ccccc2)nc1Sc1ccccc1 | ? | 0 | ? | 13µM | 0
CC1(C)CC(=O)C2=C(C1)NC1=C(C(=O)c3ccccc31)C2c1ccccc1 (centres undefined) | 13µM | 0 | ? | ? | 0
CCc1ccc(NC(=O)CN2C(C(=O)OC)=C(c3ccccc3)c3ccccc3S2(=O)=O)cc1 | - | - | 0 | - | -
CN(Cc1ccc(Cl)cc1)C(=O)c1cc(S(=O)(=O)N2CCOCC2)ccc1N1CCCC1 | ? | 0 | 0 | ? | -
O=C(c1cc(-c2cccs2)nn1-c1ccccc1)N1CCN(S(=O)(=O)c2ccccc2)CC1 | 10µM | 0 | 0 | 4.1µM | -
Cc1cc(C[n+]2ccccc2)c2nsnc2c1 | 2.1µM | 0 | 0 | - | 0
COC(=O)/C(=N/Nc1ccc(C)cc1)N1CCCc2ccccc21 | ? | ? | 0 | 11.7µM | 0
O=C1NC(=O)N(Cc2ccco2)C(=O)/C1=C\c1cccn1CCOc1ccc(Cl)cc1 | 0 | 0 | ? | 0 | 0
CCC(CC)C(=O)Nc1nnc(SCC(=O)NC2CCCCC2)s1 | 0 | 0 | 0 | 0 | ?
O=C(COC(=O)c1c(F)cccc1F)Nc1ccc(N2CCCCC2)cc1 | - | 0 | - | - | -
COCCn1c(SCC(=O)c2c(N)n(C3CC3)c(=O)[nH]c2=O)nnc1-c1cccc(C)c1 | 8.3µM | 0 | 0 | 8.3µM | -
CCCCCCNC(=O)c1cc(-c2ccco2)nc2ccccc12 | 0 | 0 | 3.2µM | ? | 0
Cc1c(C(=O)c2ccccc2)c2ccccc2n1C | 0 | 0 | 0 | 0 | 0
COc1ccc(N/C(N)=N/c2nc(C)cc(C)n2)c(OC)c1 | 0 | 0 | - | 0 | 0
SMILES | Pf growth 48h | AMA1-RON2 inh | Sm TGR block | Pf growth 96h | NS1 function inh
CC1CCc2nc3ncn(Cc4ccccc4C#N)c(=O)c3cc2C1 (centres undefined) | - | - | 0 | - | -
Cc1ccc(C(=O)Nc2nc(-c3ccc([N+](=O)[O-])cc3)cs2)o1 | 0 | 0 | 0 | ? | 0
[O-]/C(=C(\C(=S)NCc1ccco1)[n+]1ccccc1)c1ccccc1Br | 0 | 0 | 25.1µM | ? | 0
O=C(CN1CCOCC1)NNC(=O)c1ccc(Cl)cc1 | - | 0 | - | - | -
CCOC(=O)c1c(C)nn(Cc2ccccc2)c1N | 0 | 0 | 0 | 5.2µM | 0
O=C(NC1CC1)c1cc(-c2ccc(Br)cc2)nc2ccccc12 | ? | 0 | 0 | ? | -
COc1ccc(C2=NOC(Cn3nc(C(=O)NCC4CC4)cc3-c3ccccc3)C2)cc1 (centres undefined) | ? | 0 | 0 | 9.28µM | -
COc1cccc(NS(=O)(=O)c2ccc3[nH]cc(C(=O)NCCc4ccc(C)cc4)c(=O)c3c2)c1 | ? | - | 0 | 12µM | -
COC1=C(Nc2ccc(O)cc2)C(=O)c2ccccc2C1=O | ? | ? | ? | 11.7µM | 0
COc1ccccc1C(=O)NCC(=O)N/N=C/c1cccc(Cl)c1 | 0 | 0 | 0 | 2.1µM | -
CCOc1cc(/C=C/C(=O)c2ccc(OC)c(CN3CCOCC3)c2)cc(Br)c1O | 13.1µM | 0 | ? | 9.28µM | 0
Cc1ccc(S(=O)(=O)c2nc(-c3ccco3)oc2SCC(N)=O)cc1 | 0 | 0 | 40µM | ? | 0
CCN(Cc1ccccc1)C(=O)CCNS(=O)(=O)c1cc(Br)cnc1N | 13µM | 0 | 0 | 0 | 0
OCCC1CN(Cc2cn[nH]c2C2CCCCC2)CCN1C1CCCC1 (centres undefined) | 0 | 0 | 0 | 0 | 0
COc1ccc(C2c3c(ncn(CCCO)c3=N)Oc3ccc4ccccc4c32)cc1 (centres undefined) | 12µM | 0 | 0 | ? | 0
CCOC(=O)c1c(N2C(=O)C=CC2=O)sc(C)c1C | 0 | 0 | 0.45µM | 0 | 0
COc1cc(OC)cc(C(=O)N[C@H](C(=O)Nc2ccc(F)cc2F)C(C)C)c1 | - | 0 | 0 | 0 | 0
C=CCNC(=S)NN=C1CCCCCCC1 | 8.3µM | 0 | 0 | 0[5.75 µM] | -
CCC(=O)NC(Nc1c(C)n(C)n(-c2ccccc2)c1=O)C(Cl)(Cl)Cl (centres undefined) | 0 | 0 | - | 0 | 0
CCOC(=O)[C@H]1[C@H]2COc3ccc(Cl)cc3[C@@H]2N2C(=O)CN(Cc3ccco3)C(=O)[C@@]12C | ? | 0 | 15.8µM | ? | -
COc1cc(OC)c2ccc(=O)oc2c1C(CCN1CCCC1)c1ccc(N(C)C)cc1 (centres undefined) | ? | 0 | 0 | ? | 0
CC(C)NS(=O)(=O)c1ccc(CCC(=O)N2CCCCC2)cc1 | 0 | 0 | - | 0 | 0
Cc1coc2c1c(C)cc1oc(=O)cc(C)c12 | - | - | 0 | - | -
CCOc1ccccc1C1C(C(N)=O)=C(C)Nc2nc(-c3cccc(C)c3)nn21 (centres undefined) | ? | 0 | 39.8µM | - | 0
Cc1ccc(NC(=O)c2ccc(=O)n(CC(=O)Nc3cccc(C)c3)n2)cc1 | - | - | 0 | - | -
SMILES | Pf growth 48h | AMA1-RON2 inh | Sm TGR block | Pf growth 96h | NS1 function inh
CCCc1cc(=O)oc2c(CNc3ccc(OCC)cc3)c(O)ccc12 | ? | 0 | ? | ? | 0
CSc1nc(NCCN(C)C)c2sc3nc(-c4ccco4)c4c(c3c2n1)CCC4 | - | 0 | - | - | -
Cc1ccnc(NS(=O)(=O)c2ccc(NC(=O)c3ccc([N+](=O)[O-])s3)cc2)n1 | 4.15µM | 0 | ? | 11.7µM | 0
CCOC(=O)N1CCC(NC(=O)CS(=O)Cc2nc(-c3ccc(OC)c(OC)c3)oc2C)CC1 (centres undefined) | ? | 0 | ? | ? | 0
COc1ccccc1NC(=S)Nc1cccc2cnccc12 | 0 | 0 | ? | 0 | 0
CCN1CCN(C(c2ccccn2)c2c(NC(=O)c3ccccc3)sc(C)c2C)CC1 (centres undefined) | ? | 0 | 0 | 13.1µM | 0
COc1ccc2c(CSc3nc4nc(C)cc(C)n4n3)cc(=O)oc2c1 | 13µM | 0 | 0 | 0 | 0
COC(=O)c1cccc(C23CC4(C2)[C@H](CN(Cc2ccc(-c5ccccc5)cc2)[C@@H]4c2ccccc2)C3c2ccc(Cl)nc2)c1 (some centres undefined) | ? | 0 | 0 | ? | 0
COc1ccc(NC(=O)COC(=O)c2cccc(S(=O)(=O)N3CCCCC3)c2)c(OC)c1 | 0 | 0 | 0 | 0 | -
